Screens from PubChem.
Hits are enriched below; roughly 12% of the tested compounds scored in any of these assays.
Shiga inhibitor: inhibitors of Shiga toxin in Vero cells; Vero cells, Shiga toxin protein synthesis inhibition reporter; inhibition, % at 38.7 µM; actives 9.2% (n = 290,000); in the data active = inhibition mostly above about 28%, no sharp cut-off; inactive = mostly below about 43%; also: 0% is about no effect
Cycloheximide cs: affects cycloheximide protein synthesis inhibition readout, counter-screen. cell reporter, cycloheximide protein synthesis inhibition counterscreen. max response, %. actives 12% (n = 300,000); in the data active = max response mostly above about 13%, no sharp cut-off; inactive = mostly below about 14%; also: read at 38.3 µM for the half of the compounds with a filed dose; 0% is about no effect
Sm TGR block: inhibitors of Schistosoma mansoni thioredoxin glutathione reductase | Potency, µM (doses to about 114 µM), inactives show top-dose activity change, negative = inhibition, most hits filed as inhibitors | Q962Y6 | AID 485364 | purified TGR, DTNB reduction, TNB absorbance 405 nm | actives 3% (n = 360,000); active = well fitted inhibition curve with a large enough effect; inconclusive = small, poorly fitted or top-dose-only effect; inactive = no such curve, though single readings can be large or run the other way; also: potency is read from the fitted curve at half-maximal effect; % is scaled to controls: 0 for no effect and ±100 for the full control effect; nearly all actives have a fitted effect of over 60% in size
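TGR 20 nM + NADPH 100 uM (dispensed conc.), cpd preinc 15 min RT; start with NADPH (500 uM addition) then DTNB (15 mM addition). Kinetic TNB absorbance, 405 nm filter. Four-parameter Hill fit across titration.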
FMDV inh: blocks foot and mouth disease virus; actives 1.2% (n = 410,000); Potency, µM (titrated, usually from 57.9 µM), without a hit: at the top dose activity change, negative = inhibition, actives largely listed as inhibitors; FMDV antiviral cell-based qHTS; AID 1159524; calls by dose curve; tested in HEK293T cells; also: read-out not given here; potency is read from the fitted curve at half-maximal effect; % is scaled to controls: 0 for no effect and ±100 for the full control effect; nearly all actives have a fitted effect of over 45% in size
An asterisk follows results filed as active; i = inactive; ? = inconclusive; · = no result shown; + = active, no number; [ ] = dose if it differs, or a comment.

SMILES	Shiga inhibitor	Cycloheximide cs	Sm TGR block	FMDV inh
COCCNC(=O)c1ccc(CSc2nc3ccccc3s2)cc1	73.1*	43.2*	8.9%	-13.6%
Cc1ccccc1NC(=S)c1nc2ccccc2[nH]1	+	41.6*	-0.1%	6.8%
O=C(CNS(=O)(=O)c1cccc(Cl)c1)OCc1csc(-c2ccccc2)n1	-8.6	13.9	-3.6%	-9.5%
O=C1C(Nc2ccccc2)=CC(c2ccc(O)cc2)N1c1ccccc1 (stereo not given)	44.6*	28.5*	-34.0%	-14.2%
OCCN1CCN(Cc2ccc3c(c2)CN(Cc2ccc4ccccc4c2)CCO3)CC1	·	·	·	8.2%
O=C(Nc1ccc2ccccc2n1)C1CCCCC1	52.8	72.8*	11.8%	27.4%
O=[N+]([O-])c1cccc(-c2cc3ccccc3[nH]2)c1	23.0	26.5*	16.9%	22.2%
Cc1nc2c(oc3ccccc32)c(=O)o1	143.7*	87.9*	11.2µM*	84.0%
CCOC(=O)CCCNC(=O)CCNC(=O)c1ccc(OCC(C)C)cc1	-2.5	-2.9	-1.1%	-6.6%
O=C(NCc1ccccc1)[C@@H]1CCCN1C(=O)[C@@H]1CCCN1C(=O)c1cccs1	·	·	·	-17.5%
O=C(COc1ccc(F)cc1)Nc1nc(-c2ccccn2)cs1	·	·	-29.0%	-16.4%
COc1ccc(C(=O)Nc2cc(Cl)ccc2OC(=O)c2ccc(OC)cc2)cc1	89.1*	65.5*	0.0%	·
CCOC(=O)C1CCN(C(=O)c2cc3cc(Cl)ccc3[nH]2)CC1	48.9*	22.5*	0.8%	12.8%
Cc1noc(-c2ccc(-c3noc(-c4ccc(F)cc4)n3)cc2)n1	·	·	-0.2%	-8.2%
O=C(/C=C/c1ccccc1Cl)c1ccc[nH]1	51.5*	36.3*	-13.8%	37.6%
CCc1nn(CC(=O)NCCN(CC(C)C)CC(C)C)c(=O)c2cc3sc(C)cc3n12	·	·	3.9%	-11.0%
Cc1ccc2nc(NC(=O)COc3ccc(F)cc3)sc2c1	·	·	8.9%	2.4%
CC/C(=N\NC(=O)c1ccccc1Cl)c1c(O)n(C2CCCCC2)c(=O)[nH]c1=O	11.8	13.7*	-30.6%	1.9%
Cc1ccc(NC(=O)Cn2cccc2)cc1C	33.1	15.1*	-28.9%	-9.1%
O=C(N/N=C/c1ccc(Br)s1)c1cccnc1	42.1*	26.3*	·	8.7%
Cc1cn2c(=O)c(S(=O)(=O)Nc3ccc(OC(F)(F)F)cc3)c(C)nc2s1	·	·	-14.8%	?
COc1cc(C)ccc1OCCOc1c(C)cccc1Cl	57.3*	23.9*	4.8%	39.3%
CCOc1ccc(CNC(=O)CCCn2c(=O)c3cccn3c3ccc(F)cc32)cc1	·	·	1.1%	0.7%
O=C(O)C1CCN(C(=O)CSc2nc3ccccc3s2)CC1	-10.8	-10.7	1.5%	-6.8%
CCc1ccccc1Nc1cc(C(=O)NCCc2ccccc2)c2ccccc2n1	·	·	1.4%	-9.7%
SMILES	Shiga inhibitor	Cycloheximide cs	Sm TGR block	FMDV inh
COc1ccc(S(=O)(=O)Oc2ccc(C(=S)N3CCOCC3)cc2OC)cc1	-6.7	-5.4	-16.9%	?
O=C(COc1ccc2ccccc2c1Br)Nc1cccnc1	137.6*	36.8*	-1.2%	-11.7%
CCOC(=O)c1c(C)c(C(=O)Nc2ccccc2)c(C)n1CC	31.5*	24.3*	4.4%	25.8%
COc1ccc(NC(=O)CCCc2nnc3n(C(C)C)c(=O)c4sccc4n23)cc1Cl	·	·	3.1%	-18.6%
Cc1c(NC(=O)c2ccc(-c3ccc(F)cc3)o2)cccc1-c1nc2ncccc2o1	·	·	-25.7%	0.0%
C/C1=C\[C@@H](C)C/C=C/[C@H]2[C@@H]3O[C@]3(C)[C@@H](C)[C@H]3[C@H](Cc4c[nH]c5ccccc45)NC(=O)[C@]32C(=O)/C=C/C(=O)[C@@H]1O	-0.9	1.3	-2.1%	31.6µM*
O=C(Nc1ccccc1)Oc1ccc[nH]c1=O	15.9	21.1*	50.1µM*	11.6%
COc1cccc(C2C(C(=O)/C=C/c3ccco3)=C(O)C(=O)N2CCN2CCOCC2)c1 (stereo not given)	-10.7	-14.0	4.47µM*	-4.5%
Cc1ccc(C(=O)N2NC(c3ccccc3F)C3C(=O)N(c4cccc(C)c4)C(=O)C32)cc1 (stereo not given)	23.6	9.6	-6.8%	-5.0%
COc1ccc2nc(N(Cc3cccnc3)C(=O)c3ccc(Cl)cc3)sc2c1	·	·	-1.6%	-20.8%
COc1ccc(NC(=O)C2CCN(C(=O)c3sc4nc[nH]c(=O)c4c3C)CC2)c(OC)c1	·	·	7.9%	-15.9%
CC(C)Oc1ccc(CNC(=O)C2CCN(Cc3cc4ccccc4n3Cc3ccccc3)CC2)cc1	·	·	4.0%	-14.4%
O=C1C(=O)N(Cc2cccnc2)C(c2cccc(O)c2)/C1=C(\O)c1ccc2c(c1)OCCO2 (stereo not given)	74.2*	24.5*	-7.1%	-6.4%
COc1ccc(-c2nc3cnc(N(C)C)nc3n(C)c2=O)cc1	·	·	·	36.1%
O=C(COC(=O)c1ccccc1Br)Nc1ccc2[nH]c(=O)[nH]c2c1	·	·	-10.5%	0.0%
Cc1nnc(N2C(=O)C(=O)/C(=C(\O)c3ccc4c(c3)CC(C)O4)C2c2ccccc2)s1 (stereo not given)	49.7*	24.7*	7.8%	-12.8%
Cc1ccc(S(=O)(=O)N(C)C)cc1NC(=S)Nc1cccc2ccccc12	13.3	-2.0	15.8µM*	3.8%
CC(C)Sc1nc(N)nc(-c2cccs2)c1C#N	105.3*	33.4*	?	35.3%
NS(=O)(=O)c1cccc(NC(=O)Nc2ccccc2)c1	26.3	10.9*	-16.9%	9.0%
CN1/C(=C\C(=O)c2cccc([N+](=O)[O-])c2)Sc2ccccc21	97.1*	38.4*	-5.0%	29.9%
CC(C)(C)C(=O)n1nc(-c2ccccc2)oc1=O	12.3	-0.7	31.6µM*	-12.8%
Cc1[nH]nc(SCC(=O)N2CCC(C)CC2)c1[N+](=O)[O-]	17.6	16.7*	-5.9%	63.1%
Cc1ccc2cc(CN(C(=O)c3cccc(Cl)c3)c3ccccc3)c(=O)[nH]c2c1	·	·	-1.0%	?
COc1ccc(NCc2nnc3n2CCCCC3)c(OC)c1	·	·	0.1%	-6.8%
Cc1ccc(S(=O)(=O)NNC(=O)c2csnn2)cc1	-3.0	-6.5	?	-7.0%
SMILES	Shiga inhibitor	Cycloheximide cs	Sm TGR block	FMDV inh
CCCCC(=O)Nc1ccc(NC(=O)c2ccco2)cn1	67.4	20.0*	-3.7%	68.8%
O=C(CC1C(=O)N(c2ccccc2)C(=O)N1Cc1ccc(F)cc1)Nc1cccc(F)c1 (stereo not given)	·	·	-26.4%	3.9%
Cc1cc(C(=O)N/N=C2\CCCC(C)C2)n[nH]1 (stereo not given)	46.8	55.3*	0.0%	·
O=C(O)/C=C/c1ccc(S(=O)(=O)Nc2ccc(OCc3ccccc3)cc2)cc1	28.1	-6.4	2.2%	2.8%
COc1ccc(C2CC(c3ccccc3)=NN2C(=S)Nc2ccccc2)cc1 (stereo not given)	-9.4	10.5	-0.4%	-6.8%
Cc1cc(NC(=O)c2ccccc2F)cc(C)c1OCC(=O)N1CCOCC1	20.2	12.2	3.0%	15.6%
Cc1cccc2c(=O)cc(CSc3ccccc3NC(=O)c3cccc(Cl)c3)[nH]c12	·	·	-1.2%	-14.7%
